Assay [1] can be described thus: NCI Yeast Anticancer Drug Screen. Data for the rad50 strain (AID 155).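 Also: 0% = growth of vehicle-only cultures of the same strain.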 Particulars: S. cerevisiae rad50 strain growth inhibition; at 50.0 µM; hits give high values. The essentials: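 Cells are treated with compound, grown, and their growth is then scored against vehicle-only cultures of the same repair-deficient yeast strain.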
A short description of assay [2]: NCI Yeast Anticancer Drug Screen. Data for the mec2-1 strain (AID 157). Particulars: S. cerevisiae mec2-1 strain, at 50.0 µM, hits give high values. The essentials:
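Each compound was tested on mec2-1 yeast, a strain altered in DNA damage repair or cell cycle control. Growth inhibition is reported relative to vehicle.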

Assay [3] is described as follows: NCI Yeast Anticancer Drug Screen. Data for the sgs1 mgt1 strain (AID 161).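 Also: 0% = growth of cultures given vehicle only.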 The note with it: S. cerevisiae sgs1 mgt1 strain, at 50.0 µM, hits give high values. The essentials: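 Read-out: growth inhibition vs vehicle controls. Cells: mutant yeast strain deficient in DNA damage repair.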
Assay [4] in a line: NCI Yeast Anticancer Drug Screen. Data for the cln2 rad14 strain (AID 165).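 Also: 0% = growth equal to vehicle treated cultures.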 Particulars: S. cerevisiae cln2 rad14 strain, at 50.0 µM, hits give high values. An outline of the steps: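 Test compounds were added to cln2 rad14 yeast cultures; inhibition of growth was then determined by comparison with vehicle treatment.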
Assay [5] in a line: NCI Yeast Anticancer Drug Screen. Data for the bub3 strain (AID 167). Particulars: S. cerevisiae bub3 mutant strain, at 50.0 µM, hits give high values. The essentials: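 Part of a panel of yeast mutants defective in DNA damage repair or cell cycle regulation. Each strain is grown with compound, and inhibition is calculated relative to solvent-treated cultures.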
Assay [6] can be described thus: NCI Yeast Anticancer Drug Screen. Data for the mlh1 rad18 strain (AID 175). Particulars: S. cerevisiae mlh1 rad18 strain growth inhibition; at 50.0 µM; hits give high values. An outline of the steps: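 Inhibition values reflect reduced growth of mutant yeast versus vehicle-treated controls following compound exposure; the mutations affect DNA damage repair.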

Each structure is given as a SMILES string. Compounds without any hit were thinned out: in the full panel of roughly 79,000, 15% have a hit. A number with no mark means an inactive call. Calls of active or inactive are those of the source. Rule as the data show it: active = growth inhibition above about 70%; inactive = the rest.

As for `OCC1CC=CCC1` (stereo not given), the growth inhibition in assay [1] was 2.35%; in assay [2] it was -22.1%; in assay [3], -4.35%; in assay [4], 16%; in assay [5], -27.1%; in assay [6], 11.6%.

Regarding `COc1cc(C(=O)N2C3C4CCC(C)(OC4(C)C)C32)cc(OC)c1OC` (stereo not given), the growth inhibition in assay [1] is 18.4%; in assay [2], -15.4%; in assay [3] it was 2.8%; in assay [4], 10.2%; in assay [5], 6%; in assay [6], -8.9%.

Consider `CS1(C)=NC(=O)c2cc([N+](=O)[O-])ccc2N=1`, for which the growth inhibition is 12.2% in assay [1]; 19.4% in assay [2]; 10.4% in assay [3]; -25.2% in assay [4]; 11.8% in assay [5]; 12.8% in assay [6].

On to `C(=C\c1cccc2ccccc12)/c1ccc(-c2ccccc2)cc1`, for which the growth inhibition was -5.9% in assay [1]; -45% in assay [2]; -0.75% in assay [3]; 12.1% in assay [4]; -3.45% in assay [5]; 5.75% in assay [6].

With `CC1(C)Cc2[nH]c3ccccc3c(=O)c2-c2nc3ccccc3c(=O)n21`, the growth inhibition in assay [1] is -5.35%; in assay [2] it was 6.05%; in assay [3], 4.8%; in assay [4], -35.6%; in assay [5], -2.2%; in assay [6], -12.9%.

For the compound `NCc1ccc(Cl)cc1`, the growth inhibition was 8.65% in assay [1]; -2.65% in assay [2]; 11.4% in assay [3]; 25.8% in assay [4]; -2.2% in assay [5]; 14.2% in assay [6].

In the case of `O=C1c2ccccc2-c2ccc(-n3c(=O)c4ccccc4c4ccccc4c3=O)cc21`, the growth inhibition is 28.6% in assay [1]; -1.7% in assay [2]; 29.8% in assay [3]; 16.1% in assay [4]; 8.35% in assay [5]; 25.4% in assay [6].

On to `COc1ccc(/C(Cl)=C(\C=N/O)c2ccc(OC)c(OC)c2)cc1OC`, for which the growth inhibition in assay [1] is -8.45%; in assay [2], 11.9%; in assay [3] it was -0.7%; in assay [4], 2.05%; in assay [5], 8.15%; in assay [6] it was -7.45%.

Consider `O=C1CSSCC(=O)NCCCN1`, for which the growth inhibition in assay [1] is 2.25%; in assay [2], 1.15%; in assay [3], -5.35%; in assay [4], 0.8%; in assay [5], 2.55%; in assay [6] it was 28.2%.

For `C1=CCSC(Nc2ccccc2)=NC1`, the growth inhibition in assay [1] was 7.65%; in assay [2] it was 3.35%; in assay [3], -7.05%; in assay [4], -2.6%; in assay [5] it was 0.75%; in assay [6], -5.85%.

Take `CCCC(CN1CCCCC1)C(OC(=O)c1ccc(N)cc1)C(F)(F)F` (stereo not given): the growth inhibition is -14.2% in assay [1]; -13.7% in assay [2]; 24.1% in assay [3]; -30.8% in assay [4]; 67.5% in assay [5]; 22.4% in assay [6].

Take `Nc1[nH]c(=S)[nH]c(=O)c1NS(=O)(=O)c1cccc([N+](=O)[O-])c1`: the growth inhibition is -14.1% in assay [1]; -10% in assay [2]; -22.1% in assay [3]; -18.2% in assay [4]; -11.4% in assay [5]; 12.8% in assay [6].

Regarding `C=C(CC(=O)OCC)C(=O)OCC`, the growth inhibition is 15.4% in assay [1]; 4.6% in assay [2]; 18.4% in assay [3]; 1.95% in assay [4]; 1.25% in assay [5]; 13.8% in assay [6].

As for `Cc1nn(C)c(NC(=O)c2ccccc2O)c1SC#N`, the growth inhibition in assay [1] was 43.3%; in assay [2], -5.35%; in assay [3], 16.7%; in assay [4], 28.2%; in assay [5], 35.2%; in assay [6], 10.4%.

With `CC1CN(N)C(=O)O1` (stereo not given), the growth inhibition in assay [1] was -3.9%; in assay [2] it was -18.4%; in assay [3] it was -19%; in assay [4] it was 2.9%; in assay [5] it was 2.6%; in assay [6], -21.9%.

Consider `CC(C)N1C(=O)c2cccc3c(Br)ccc(c23)C1=O`, for which the growth inhibition in assay [1] is 97.8% (active); in assay [2] it was 99.3% (active); in assay [3] it was 97.2% (active); in assay [4], 98.4% (active); in assay [5] it was 99.2% (active); in assay [6], 98.5% (active).

As for `CC(C(O)c1ccc(Cl)cc1)C(O)(C(F)(F)F)C(F)(F)F` (stereo not given), the growth inhibition is 99.2% (active) in assay [1]; 99.3% (active) in assay [2]; 99.2% (active) in assay [3]; 99% (active) in assay [4]; 99% (active) in assay [5]; 99.4% (active) in assay [6].

In the case of `CC1=C(C(=O)Nc2ccccc2)C(c2ccc(C3C(C(=O)Nc4ccccc4)=C(C)NC(C)=C3C(=O)Nc3ccccc3)cc2)C(C(=O)Nc2ccccc2)=C(C)N1`, the growth inhibition was 70% (active) in assay [1]; 71.6% (active) in assay [2]; 53% in assay [3]; 41.5% in assay [4]; 82.5% (active) in assay [5]; 84.8% (active) in assay [6].

`Cc1noc(C)c1CCCOC1COc2ccccc2OCCOCCOc2ccccc2OC1`: the growth inhibition in assay [1] is -4.7%; in assay [2], -7.15%; in assay [3], -5.8%; in assay [4], -21.1%; in assay [5] it was -9.15%; in assay [6] it was -5.25%.

Turning to `Fc1ccc(C(Nc2nncs2)Nc2nncs2)c(F)c1`, the growth inhibition is -0.8% in assay [1]; -13.8% in assay [2]; 12.6% in assay [3]; -44.1% in assay [4]; -35.8% in assay [5]; 9.7% in assay [6].

For the origin of these results see PubChem BioAssay (NCI).
